The record followed here is PubChem BioAssay.

SMILES strings stand for the structures. Where “and” joins values, the source holds several entries; their conditions need not be identical. Equal values may be shown once. Some compounds were tested as several samples or in several runs, with calls that do not always agree. Calls of active or inactive are those of the source.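 How the source made its calls, unless noted: active means normalized viability below 100% at a tested concentration; inactive means the rest.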

The nature of assay [1]: compounds altering circadian rhythm period length – cell-based, LOPAC library, luminescence reporter (AID 2774; call rule not given here;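 further: values are relative to mean of DMSO wells on each plate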). Conditions: circadian reporter cells, at 7 µM, actives lie on both sides.
The subject of assay [2] is Hepatitis C virus NS3 helicase. Description: blockers of NS3h binding to ssDNA – biochemical, fluorescence polarization, LOPAC1280 library, primary screen (AID 687035; in the data active means inhibition above about 37%). Conditions: Purified HCV NS3 helicase, Cy5-dT15 ssDNA binding fluorescence polarization; stronger effect = higher value; concentration not given here.
The nature of assay [3]: compounds altering Cy5-DNA-NS3h complex signal – biochemical, LOPAC1280, artefact control for HCV NS3 helicase inhibitor project (AID 687037; call rule not given here). Conditions: Cy5-DNA-NS3h complex fluorescence interference counterscreen. Background: Counterscreens check selectivity or assay interference.
The subject of assay [4] is Aerobactin synthetase IucA (Klebsiella pneumoniae). The assay is described as follows: inhibition of K. pneumoniae IucA enzyme – biochemical, Tocris library, absorbance (AID 1345561; call rule not given here;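 further: 100% = enzyme without compound and 0% = no enzyme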). Conditions: purified IucA enzyme assay, absorbance (OD) read-out; stronger effect = lower value;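 tested at 8 µM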.
A short description of assay [5]: viability loss with induced miR-34 in A549 – imaging, A549 dox-inducible miR-34, nuclei and caspase counts, primary screen (AID 1347080;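 active means compounds whose cell count with miR-34 switched on is under 0.7 times the count with it off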). Conditions: A549 miR-34 inducible, Hoechst nuclei count, 48 h.
Assay [6] can be described thus: blockers of cellular phospholipid synthesis – cell-based, LOPAC library, screen 4, primary screen (AID 1347384; call rule not given here). Conditions: animal cells, phospholipid biosynthesis inhibition screen; at 10 µM.
A short description of assay [7]: galactose survival enhancers in mitochondrial complex I cybrids – cell-based, galactose medium, ATP luminescence, primary screen (AID 1645843;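 active means z-score of at least 1.8 in each of two replicates, scored against plate mean and spread of sample wells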;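 further: positive z means more ATP and so rescue of galactose-driven cybrid death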). Conditions: complex I mutant cybrid cells, 72 h, stronger effect = higher value.
A short description of assay [8]: compounds altering viability of human ES cells (AID 493140; call rule not given here;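 further: cells exposed to compounds for four days before counting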). Conditions: human embryonic stem cell survival screen; stronger effect = higher value.
A short description of assay [9]: chitosan synthesis blockers in C. neoformans – flow cytometry, Cibacron Brilliant Red staining (AID 1347148; call rule not given here;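 further: compound exposure lasted three days at 37 degrees C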). Conditions: Cryptococcus neoformans chitosan, stronger effect = lower value; at 10 µM unless noted.
Assay [10] can be described thus: compounds altering HSF1 focus formation in cells – imaging, Selleck Cancer Library (AID 1347162; in the data active means plate-normalised HSF1 focus index below about 0.46). Conditions: human cells, HSF1 nuclear foci imaging, at 10 µM; SSMD: measured here: HSF1 foci SSMD mean; cell count: measured here: cell number; plate-normalised HSF1 focus index: stronger effect = lower value.
Assay [11] can be described thus: MELAS cybrid and Rieske KO viability enhancers – cell-based, MELAS cybrids, Rieske KO mouse fibroblasts, CellTiter-Glo, primary screen (AID 1508586;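 active means mean z-score across replicates of 1.96 or higher in either the MELAS or the Rieske mutant cell line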;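 further: z relative to plate mean and SD of compound and empty wells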). Conditions: low glucose. (In ATP-based viability assays light output follows the ATP content of the culture.)
A short description of assay [12]: drug combination growth inhibition, ovarian cancer – cell-based, oncology-focused library, rucaparib conditional, profiling panel (AID 1508598). Conditions: patient-derived ovarian cancer cells, CellTiter-Glo viability, 144 h, stronger effect = lower value.
Setting [13] is: stronger effect = lower value, cell number ratio, induced over uninduced.
[14] abbreviates: measured here: relative caspase fold change +Dox/-Dox.
Setting [15] is: measured here: total cells with miR-34 induction, stronger effect = lower value.
The mark [16] stands for this setting: measured here: total cells without miR-34 induction.

For orientation: inhibition means the relative decrease from the control value, in per cent. Broadly, the remaining activity is the signal under treatment as a percentage of the control signal. On to `CC(C)(CO)Cc1cc(C(C)(C)C)c(O)c(C(C)(C)C)c1`, for which the period change in assay [1] is 0.05 h (inactive). In addition, the inhibition in [2] is 0% (inactive). Also, the fluorescence ratio (interference) in assay [3] was 1 (inactive). Moreover, in [4], the remaining activity was 101% (inactive). The fold change in assay [5] (setting [13]) was 1.04 (inactive) and 0.971 (inactive); in assay [5] (setting [14]), 1.88 and 0.81. The cell count in [5] (setting [15]) was 7090 and 8690; in assay [5] (setting [16]) it was 6800 and 8950. The result in assay [6] was inactive. Also, the z-score in assay [7] was -1.4 (inactive) and -0.73 (inactive).
As to `Fc1cccc(/C=N/N=C/c2cccc(F)c2)c1`, the remaining activity in assay [4] is 113% (inactive). In addition, the fold change in [5] (setting [13]) is 1.08 (inactive) and 0.921 (inactive); in assay [5] (setting [14]), 1.02 and 0.755. The cell count was 11300 and 8600 in [5] (setting [15]); 10400 and 9330 in assay [5] (setting [16]). Also, the result in [6] was inactive. Further, in assay [7], the z-score was 0.64 (inactive) and 0.415 (inactive).
For `CN(C)c1ccc(/C=C2\C(=O)Nc3ccccc32)cc1`, in assay [1], the period change was -0.18 h (inactive). For the same compound, the survival in [8] is 85.4 (inactive). The inhibition in assay [2] is -2% (inactive). Besides, the fluorescence ratio (interference) in assay [3] is 0.9 (inactive). Besides, the remaining activity in assay [4] was 109% (inactive). The fold change in [5] (setting [13]) was 1.15 (inactive) and 1.05 (inactive) and 0.834 (inactive); in [5] (setting [14]), 1.24 and 1.39 and 0.903. Also, the cell count in [5] (setting [15]) is 7000 and 1360 and 6590; in assay [5] (setting [16]), 6070 and 1300 and 7900. For the same compound, the fold fluorescence in [9] is 5.59 [at 189.2 µM] (inactive). Besides, the outcome in assay [6] was inactive. Also, the z-score in assay [7] is 3.25 (active) and 0.195 (inactive).
For orientation: viability means a read-out of living cells in per cent, often relative to untreated cells. Regarding `Cn1cc(C2=C(c3ccc(Cl)cc3Cl)C(=O)NC2=O)c2ccccc21`, the period change in assay [1] is 0.025 h (inactive). Moreover, the inhibition in assay [2] is -3% (inactive). Further, in assay [3], the fluorescence ratio (interference) is 1 (inactive). Moreover, the remaining activity in assay [4] was 92.7% (inactive). Further, the fold change in assay [5] (setting [13]) is 0.99 (inactive) and 0.96 (inactive) and 1.01 (inactive); in assay [5] (setting [14]), 1.07 and 0.76 and 0.707. For the same compound, the cell count was 4090 and 5760 and 2500 in assay [5] (setting [15]); 4130 and 6000 and 2470 in assay [5] (setting [16]); 7820 in assay [10]. For the same compound, the SSMD in assay [10] worked out at 1.42. Moreover, the plate-normalised HSF1 focus index in [10] was 1.09 (inactive). For the same compound, in assay [6], the result was inactive. Moreover, the z-score in assay [11] (MELAS cybrid survival, CellTiter-Glo 48 h, stronger effect = higher value) was -0.394 (inactive); in assay [11] (Rieske KO mouse fibroblast survival, CellTiter-Glo 72 h) it was 0.82; in assay [7], 1.59 (inactive) and 0.305 (inactive). Also, the viability in [12] (at 0.000305 µM, OCI-C5x cells, with rucaparib 10 µM, 100% = cells with rucaparib alone) is 106% (inactive); in [12] (at 0.000305 µM, OCI-C5x cells, without rucaparib) it was 117% (inactive); in [12] (at 0.000305 µM, OCI-P5x cells, with rucaparib 20 µM, 100% = cells with rucaparib alone) it was 102% (inactive); in [12] (at 0.000305 µM, OCI-P5x cells, without rucaparib) it was 103% (inactive); in assay [12] (at 0.00122 µM, OCI-C5x cells, with rucaparib 10 µM, 100% = cells with rucaparib alone), 122% (inactive); in [12] (at 0.00122 µM, OCI-C5x cells, without rucaparib), 119% (inactive). Further, the viability was 107% (inactive) in assay [12] (at 0.00122 µM, OCI-P5x cells, with rucaparib 20 µM, 100% = cells with rucaparib alone); 89.9% (active) in assay [12] (at 0.00122 µM, OCI-P5x cells, without rucaparib); 117% (inactive) in assay [12] (at 0.00488 µM, OCI-C5x cells, with rucaparib 10 µM, 100% = cells with rucaparib alone); 114% (inactive) in [12] (at 0.00488 µM, OCI-C5x cells, without rucaparib); 105% (inactive) in [12] (at 0.00488 µM, OCI-P5x cells, with rucaparib 20 µM, 100% = cells with rucaparib alone); 91.8% (active) in assay [12] (at 0.00488 µM, OCI-P5x cells, without rucaparib). Further, the viability in assay [12] (at 0.0195 µM, OCI-C5x cells, with rucaparib 10 µM, 100% = cells with rucaparib alone) was 125% (inactive); in assay [12] (at 0.0195 µM, OCI-C5x cells, without rucaparib), 111% (inactive); in [12] (at 0.0195 µM, OCI-P5x cells, with rucaparib 20 µM, 100% = cells with rucaparib alone), 98.3% (active); in assay [12] (at 0.0195 µM, OCI-P5x cells, without rucaparib), 89.5% (active); in assay [12] (at 0.0781 µM, OCI-C5x cells, with rucaparib 10 µM, 100% = cells with rucaparib alone), 110% (inactive); in assay [12] (at 0.0781 µM, OCI-C5x cells, without rucaparib) it was 112% (inactive). Also, the viability is 106% (inactive) in assay [12] (at 0.0781 µM, OCI-P5x cells, with rucaparib 20 µM, 100% = cells with rucaparib alone); 81.9% (active) in assay [12] (at 0.0781 µM, OCI-P5x cells, without rucaparib); 122% (inactive) in [12] (at 0.313 µM, OCI-C5x cells, with rucaparib 10 µM, 100% = cells with rucaparib alone); 106% (inactive) in [12] (at 0.313 µM, OCI-C5x cells, without rucaparib); 97.2% (active) in [12] (at 0.313 µM, OCI-P5x cells, with rucaparib 20 µM, 100% = cells with rucaparib alone); 89.8% (active) in assay [12] (at 0.313 µM, OCI-P5x cells, without rucaparib). Moreover, the viability in assay [12] (at 1.25 µM, OCI-C5x cells, with rucaparib 10 µM, 100% = cells with rucaparib alone) was 126% (inactive); in assay [12] (at 1.25 µM, OCI-C5x cells, without rucaparib), 111% (inactive); in [12] (at 1.25 µM, OCI-P5x cells, with rucaparib 20 µM, 100% = cells with rucaparib alone), 96.3% (active); in assay [12] (at 1.25 µM, OCI-P5x cells, without rucaparib), 84.5% (active); in assay [12] (at 5 µM, OCI-C5x cells, with rucaparib 10 µM, 100% = cells with rucaparib alone) it was 114% (inactive); in assay [12] (at 5 µM, OCI-C5x cells, without rucaparib) it was 120% (inactive). Also, the viability in assay [12] (at 5 µM, OCI-P5x cells, with rucaparib 20 µM, 100% = cells with rucaparib alone) was 89.2% (active); in assay [12] (at 5 µM, OCI-P5x cells, without rucaparib), 83.9% (active).
